Rows were chosen to be rich in hits. Some 21% of all compounds tested hit in one or more screens of this group.
Shiga toxin inh: inhibitors of Shiga toxin in Vero cells | Vero cells, Shiga toxin protein synthesis inhibition reporter | inhibition, % at 38.7 µM | 290,000 tested, 9.2% active | AID 2315; in the data active means inhibition mostly above about 28%, no sharp cut-off; inactive means mostly below about 43%; further: 0% is about no effect
CHX counter: counter-screen for Shiga toxin inhibitors: cycloheximide protein synthesis inhibition; cell reporter, cycloheximide protein synthesis inhibition counterscreen; AID 2314; 300,000 tested, 12% active; max response, %; in the data active means max response mostly above about 13%, no sharp cut-off; inactive means mostly below about 14%; further: read at 38.3 µM for the half of the compounds with a filed dose; 0% is about no effect
Pf growth 96h: P. falciparum growth inhibition at 96 hour, primary screen for plastid delayed-death inhibitors; P. falciparum luciferase reporter growth, 96 h; Potency, µM (doses to about 28.7 µM), without a hit: top-dose activity change, negative = inhibition, most hits filed as inhibitors; 320,000 tested, 6.9% active; AID 504834; further: potency means the concentration at half of the fitted maximal effect; on the % scale 0 is the no-effect control and ±100 the full control effect
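Compounds incubated with erythrocytes infected by luciferase-expressing P. falciparum (2% hematocrit, 0.05% parasitemia final) for 96 hours, 37 C in 5% CO2. Growth inhibition scored as decreased luciferase luminescence.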
HCV inh: blocks hepatitis C virus; Huh7.5.1 HCVcc-Cre infection, luciferase reporter, 44 h; 340,000 tested, 3.4% active; Potency, µM (doses to about 41.8 µM), for the others: top-dose activity change, negative = inhibition, usual class: inhibitors; further: potency means the concentration at half of the fitted maximal effect; on the % scale 0 is the no-effect control and ±100 the full control effect
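Whole-lifecycle infectious HCVcc-Cre system; cells 1,000/well, compound then virus (~0.5 moi) added 4 h after plating, 44 h culture. Luciferase read 15 sec following 15 min substrate incubation, room temp.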
AMA1 RON2 block: inhibitors of Plasmodium falciparum AMA1-RON2 interaction. Potency, µM (doses to about 58.2 µM), for the others: at the highest dose activity change, negative = inhibition, most hits filed as inhibitors. AID 720542. AlphaScreen AMA1-biotinylated RON2 peptide binding. 360,000 tested, 0.2% active;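 further: potency means the concentration at half of the fitted maximal effect; 0% = vehicle wells and -100% = peptide control; nearly all actives have a fitted effect of over 45% in size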
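AMA1 (3D7) with his tag at 25 nM final met compounds first, then biotinylated RON2 peptide at 25 nM; detection used donor plus acceptor beads, 10 µg/mL apiece, read by AlphaScreen after 30 min at room temperature.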
Pf growth 48h: P. falciparum growth inhibition at 48 hours (one generation). 310,000 tested, 5.9% active. Potency, µM (series often up to 28.7 µM), without a hit: at the highest dose activity change, negative = inhibition, most hits filed as inhibitors. P. falciparum luciferase growth in erythrocytes, 48 h; further: potency means the concentration at half of the fitted maximal effect; on the % scale 0 is the no-effect control and ±100 the full control effect
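In quantitative HTS format, infected erythrocytes bearing luciferase-reporter parasites were treated for a single generation at 37 C. Luminescence after adding detection reagent served as the growth measure.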
* = called active by the depositor; i = inactive; ? = inconclusive; nt = no result shown; [ ] = dose if it differs, or a comment. Unless noted, the call rests on the fitted dose curve; in most records, active means well fitted curve in the direction sought with a large enough effect; inconclusive means small, poorly fitted or top-dose-only effect, or another doubt; inactive means no such curve, though single readings can be large; an effect the other way counts as inactive or inconclusive.

SMILES	Shiga toxin inh	CHX counter	Pf growth 96h	HCV inh	AMA1 RON2 block	Pf growth 48h
Cc1nc(NC(=O)c2ccccc2)sc1-c1csc(NCc2ccco2)n1	38.1	15.9	?	?	-4.1%	5.86µM*
Cc1ccccc1OCc1nnc2c3cnn(C)c3ncn12	73.7	38.5*	32.1%	?	3.1%	137.4%
Cc1cc(C)cc(N2C(=O)CN(Cc3ccccc3)C2=S)c1	-2.0	-1.2	4.65µM*	0.1%	-7.3%	14.7µM*
Cn1cnnc1SCC(=O)NC1CCCN(Cc2ccccc2F)C1 (centres undefined)	10.6	-3.2	?	2.1%	15.4%	16.2%
Cc1ccccc1COc1cccc(/C=N/NC(=O)c2nnn(-c3nonc3N)c2C)c1	-5.1	1.1	1.1%	?	21.7%	?
CCn1c(O)c(C=NC2CCCC2)sc1=S	23.2	33.6*	-18.9%	-22.9%	-7.4%	nt
O=C(/C=C/c1ccccc1[N+](=O)[O-])N1CCCCC1	65.6*	20.2	12.4%[5.75 µM]	-0.4%	0.0%	35.8%
CCc1nc2ccc(C(=O)N3CCN(C(C)=O)CC3)cn2c1N(C)C(=O)c1cccc(OC)c1	nt	nt	nt	nt	5.8%	nt
Cc1ccc(SCCNCc2ccco2)cc1	46.3	14.2*	5.5%	12.3%	0.0%	-0.2%
CCn1c(CCC(=O)Nc2cc(F)ccc2C)nc2cc(S(=O)(=O)N(C)C)ccc21	-4.6	-5.4	-3.4%	?	4.5%	?
Cc1ccc(NC(=O)C2CCCN(S(=O)(=O)c3c(C)noc3C)C2)nc1 (centres undefined)	13.2	-3.3	-0.9%	-18.4%	-25.2%	-14.3%
O=C(NC(c1ccccc1)c1cnccn1)C1CCN(CCOc2ccc(Cl)cc2Cl)CC1 (centres undefined)	nt	nt	nt	nt	1.9%	nt
COc1ccc(C(=O)NCc2ccccn2)cc1	8.2	12.7	-2.7%	25.2%	-6.7%	31.9%
C[n+]1c2ccccc2nc2ccc(NCCO)cc21	-1.0	12.5*	0.131µM*	14.1µM*	20µM*	0.117µM*
Cc1ccc(S(=O)(=O)NCl)cc1	nt	nt	-29.4%	nt	nt	-14.7%
COc1ccc(C(=O)N/N=C/c2c[nH]c3ccccc23)cc1	69.3*	31.1*	-15.8%	6.9%	5.1%	27.2%
Cc1ccc(-n2c(C)cc(/C([O-])=C(/C(=S)Nc3ccc(F)c(Cl)c3)[n+]3ccccc3)c2C)cc1	15.0	7.6	?	?	22.6%	nt
Cc1ccc(/C=N/NC(=O)c2cccs2)o1	161.7*	40.5*	33.2%	22.5%	-12.0%	27.1%
Cc1ccc(NS(=O)(=O)Cc2ccccc2)cc1Cl	-4.3	-0.6	?	7.3%	-1.0%	-17.4%
Cc1ccc(N(C(=O)CNC(=O)c2ccco2)C(C(=O)NC2CCCCC2)c2ccncc2)cc1F (centres undefined)	-13.6	-3.6	?	-0.2%	-1.7%	-8.8%
COc1ccc(C2=C(SC)CC2=NC(C)(C)C)cc1	29.7	12.8*	-3.1%	27.3%	2.4%	-0.1%
COc1cccc(C2=CC(c3ccc(OC)c(OC)c3OC)n3nnnc3N2)c1 (centres undefined)	91.6*	34.7*	18.4%	?	1.9%	18.5%
O=C(NCc1ccccn1)C1CCN(S(=O)(=O)N2CCC3(CC2)OCCO3)CC1	-2.8	-3.4	10.4µM*	4.9%	52.8%	-5.9%
O=C(CCCCC(=O)NN=Cc1ccc(Cl)cc1)NN=Cc1ccc(Cl)cc1	nt	nt	nt	?	15.0%	nt
Cc1ccc(/C=C(\CCC(=O)O)c2nc3ccccc3s2)cc1[N+](=O)[O-]	15.3	2.6	25.5%	0.8%	-3.5%	1.9%
SMILES	Shiga toxin inh	CHX counter	Pf growth 96h	HCV inh	AMA1 RON2 block	Pf growth 48h
O=c1[nH]c2ccccc2nc1-c1c[nH]c2ccccc12	34.4	25.6*	?	?	34.3%	nt
Cc1nn(C(=O)c2ccc3c(c2)OCO3)c(N)c1-c1ccccc1	76.0*	38.9*	1.4%	6.6%	-3.8%	229.7%
COCCCNC(=S)NNC(=O)C1CC1c1ccc(C(C)(C)C)cc1 (centres undefined)	1.0	-2.7	35.5%[1.15 µM]	-26.8%	87.9%	?
CN1CCN(S(=O)(=O)c2ccc(N(C)Cc3c(F)cccc3Cl)nc2)CC1	nt	nt	nt	-2.5%	-15.3%	nt
CCOC(=O)c1ccc(NC(=S)Nc2ccc(C)cc2)cc1	28.6	12.3	-1.1%	?	22.5%	3.5%
NS(=O)(=O)c1ccc(N2CCN(C(=O)C3COc4ccccc4O3)CC2)nc1 (centres undefined)	nt	nt	-9.9%	-3.8%	-0.7%	4.5%
COc1ccc(CCNC(=O)N2c3ccccc3Sc3ccccc32)cc1	nt	nt	nt	10µM*	17.2%	nt
S=C(Nc1ccc(Cl)cc1)NC1CCN(Cc2ccccc2)CC1	-6.7	-3.1	6.57µM*	11.2µM*	-3.0%	?
N/C(=N\c1nc2ccccc2o1)NC(=O)c1ccc(F)cc1	72.2*	31.9*	155.7%	-5.1%	-9.3%	78.8%
CCOc1cccc(N)c1	nt	nt	?	-6.3%	-0.6%	?
CC(=O)/C(C#N)=C1\NC(=O)C(Cc2ccccc2C)S1 (centres undefined)	26.7	16.2*	-18.4%	8.4%	-4.3%	?
Cc1cc(C)c(S(C)(=O)=O)c(S(=O)c2ccc(Cl)cc2)n1 (centres undefined)	-14.4	-5.7	101.6%	6.4%	3.8%	-3.1%
Cc1sc2ncnc(N3CCC(C(=O)NNC(=O)COc4cccc(C(F)(F)F)c4)CC3)c2c1C	nt	nt	?	-10.4%	65.8%	?
Brc1ccc(-c2cnnc(N3CCCC3)n2)cc1	7.4	1.3	?	-19.8%	9.4%	3.29µM*
CCCCNC(=O)C1(C)CCCCN1C(=O)c1cc2ccccc2s1 (centres undefined)	nt	nt	nt	nt	-4.1%	nt
CC(C)NC(=S)Nc1c(N)[nH]c(=O)[nH]c1=O	-16.5	-2.9	12.0%	0.9%	2.3%	12.9%
CC(C)OCCCNC(=O)C1CCN(S(=O)(=O)c2ccc3nc4c(c(C(=O)O)c3c2)CCCCC4)CC1	-4.7	-1.5	?	13.7%	-11.3%	1.0%
CCCc1nc2c(C)cc(Br)cn2c1Cc1ccc(C)cc1	nt	nt	nt	nt	0.0%	nt
Cc1cccc(NC(=O)CCN2CCCCC2)c1	-5.5	-4.2	286.6%	-7.7%	-2.9%	8.8%
O=C(NCCc1ccccc1)C1CCN(S(=O)(=O)c2cccc3nonc23)CC1	-12.1	-2.2	39.2%	8.9%	2.6%	nt
COc1ccc(OC)c(NC(=O)CSc2ncnc3c2cnn3-c2ccccc2Cl)c1	4.4	-1.3	-26.7%	0.891µM*	-8.5%	10.4µM*
COC(=O)c1c(N2C(=O)Nc3ccccc3N2O)sc(C)c1C	-1.9	-2.1	5.22µM*	14.5%	-1.0%	3.6%

Source: PubChem BioAssay (National Center for Advancing Translational Sciences (NCATS))
